# Experimental data as given in the supplement of paper PMC11865577.
# Structures can show the parent of a compound that is named as a salt.
# Experiments:
# Assay in all cases: normalised indicator fluorescence (fraction of RNA + indicator signal without compound); higher = less displacement of indicator (weaker competition)
# Settings in all cases: compound concentration: 5 uM, 30 min
# hsa-mir-191 loop = tested on: hsa-mir-191 loop
# Method in brief: (§1)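 Values are ratios: indicator fluorescence, less a buffer-plus-indicator blank, over the RNA-plus-indicator signal with no compound, as the mean of two independent experiments. This displacement screen used TO-PRO-1 or TO-PRO-3 with RNA in 96-well plates, in 20 mM phosphate pH 7.0, 20 mM NaCl, 80 mM KCl. Compounds went in at about 5 uM final, and readings were taken after 30 min on an Infinite 200 PRO at 485 or 620 nm excitation.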
# hsa-mir-21 loop = tested on: hsa-mir-21 loop
# Method in brief: as §1
# hsa-mir-221 loop = tested on: hsa-mir-221 loop
# Method in brief: as §1
# hsa-mir-374a loop = tested on: hsa-mir-374a loop
# Method in brief: as §1
# hsa-mir-6850 loop = tested on: hsa-mir-6850 loop
# Method in brief: as §1
# [1] = indicator: TO-PRO-1 0.1 uM, RNA concentration: 0.1 uM
# [2] = indicator: TO-PRO-3 0.5 uM, RNA concentration: 0.5 uM
Structure (SMILES),normalised indicator fluorescence (hsa-mir-191 loop; [1]),normalised indicator fluorescence (hsa-mir-191 loop; [2]),normalised indicator fluorescence (hsa-mir-21 loop; [1]),normalised indicator fluorescence (hsa-mir-21 loop; [2]),normalised indicator fluorescence (hsa-mir-221 loop; [1]),normalised indicator fluorescence (hsa-mir-221 loop; [2]),normalised indicator fluorescence (hsa-mir-374a loop; [1]),normalised indicator fluorescence (hsa-mir-374a loop; [2]),normalised indicator fluorescence (hsa-mir-6850 loop; [1]),normalised indicator fluorescence (hsa-mir-6850 loop; [2])
NC(=O)c1ccc(N(C(N)=O)c2c(F)cccc2F)nc1-c1ccc(F)cc1F,0.984,1.01,0.905,1.02,1.06,0.999,1.15,1.19,0.94,1.03
Oc1ccc(-c2nc(-c3ccc(F)cc3)c(-c3ccncc3)[nH]2)cc1,1.1,1.04,0.993,1.03,1.08,1.13,1.09,1.2,0.999,1.04
COc1ccc(-c2coc3cc(O)ccc3c2=O)cc1O [Calycosin],1.08,1.02,1,1.06,1.03,1.08,1.01,1.25,1.01,1.07
Nc1ncnc2c1ncn2[C@@H]1O[C@H](CO)[C@@H](O)[C@@H]1O [Vidarabine],1.03,1.07,1.03,1.04,1.03,1.04,1.16,1.15,1,1.06
C[C@H](CCC(=O)NCCS(=O)(=O)O)[C@H]1CC[C@H]2[C@@H]3[C@@H](O)C[C@@H]4C[C@H](O)CC[C@]4(C)[C@H]3CC[C@]12C [Tauroursodeoxycholic Acid],1.03,1.01,0.892,1.01,1.02,1.05,1.06,1.13,0.975,1.02
CC1(C)OC(=O)C=C[C@]2(C)[C@H]3CC[C@@]4(C)[C@H](c5ccoc5)OC(=O)[C@H]5O[C@]54[C@]3(C)C(=O)C[C@@H]12 [Obacunone],1.07,1.03,1.06,1.08,1.12,1.07,1.11,1.09,0.979,1.05
NC(=O)c1ccccc1Nc1ccnc(Nc2cccc(O)c2)n1,0.949,1.02,0.974,1.02,0.967,0.979,1.12,1.2,0.993,1.04
Cc1oncc1C(=O)Nc1ccc(C(F)(F)F)cc1 [Leflunomide],0.986,0.97,0.91,1.03,1,1.11,1.11,1.36,0.838,1.01
CC(=O)Oc1c(C)c(C)c2c(c1C)CCC(C)(CCC[C@H](C)CCC[C@H](C)CCCC(C)C)O2 (stereo not given in full) [Vitamin E Acetate],1.01,1.05,0.923,1.04,1.1,1.05,1.01,1.02,0.957,1.02
C[C@@H]1O[C@@H](O[C@H]2[C@H](Oc3cc(O)c4c(c3)O[C@H](c3ccc(O)cc3)CC4=O)O[C@H](CO)[C@@H](O)[C@@H]2O)[C@H](O)[C@H](O)[C@H]1O [Naringin],0.96,1.09,0.933,1.08,1.06,1.04,1.14,1.21,0.897,1.09
CCNC(=O)c1[nH]nc(-c2cc(Cl)c(O)cc2O)c1-c1ccc(OC)cc1,1.01,1.05,1.05,1.06,1.02,0.975,1.11,1.11,0.952,1.05
O=C1C[C@@H](c2ccc(O)cc2)Oc2cc(O)cc(O)c21 [Naringenin],0.927,1.03,0.942,1.05,1.07,0.975,1.17,1.18,0.978,1.02
CC(=O)c1ccc(S(=O)(=O)NC(=O)NC2CCCCC2)cc1 [Acetohexamide],0.972,1.04,0.846,1.09,1.08,1.05,1.18,1.21,0.908,1.08
N#CC(c1ccnc(OCc2ccc(CN3CCOCC3)cc2)n1)c1nc2ccccc2s1 (stereo not given),1.03,0.659,1.14,0.839,1.37,0.837,1.26,0.694,0.827,0.505
CCc1cc(C(N)=S)ccn1 [Ethinamide],1.07,1.01,1.1,1.04,1.04,1.07,1.18,1.2,1.04,1.05
COC1=C(OC)C(=O)C(CCCCCCCCCCO)=C(C)C1=O [Idebenone],1.04,1.05,0.937,1.04,1.02,1.04,1.04,1.03,0.917,1.02
CN(C)CCCN1c2ccccc2CCc2ccc(Cl)cc21 [Clomipramine hydrochloride],1,1.1,0.961,0.987,1.07,1.01,1.14,1.02,0.864,1.08
COc1c(C)cnc(Cn2cnc3c(Cl)nc(N)nc32)c1C,1.04,1.04,0.99,1.04,1.01,1.06,1.19,1.09,1.02,1.05
N=C(NCCCCCCNC(=N)NC(=N)Nc1ccc(Cl)cc1)NC(=N)Nc1ccc(Cl)cc1 [Chlorhexidine hydrochloride],1.01,0.962,0.896,1,1.01,0.981,1.06,1.05,0.906,1.04

Structure (SMILES),normalised indicator fluorescence (hsa-mir-191 loop; [1]),normalised indicator fluorescence (hsa-mir-191 loop; [2]),normalised indicator fluorescence (hsa-mir-21 loop; [1]),normalised indicator fluorescence (hsa-mir-21 loop; [2]),normalised indicator fluorescence (hsa-mir-221 loop; [1]),normalised indicator fluorescence (hsa-mir-221 loop; [2]),normalised indicator fluorescence (hsa-mir-374a loop; [1]),normalised indicator fluorescence (hsa-mir-374a loop; [2]),normalised indicator fluorescence (hsa-mir-6850 loop; [1]),normalised indicator fluorescence (hsa-mir-6850 loop; [2])
Cc1c(C)c2c(c(C)c1O)CC[C@@](C)(CCC[C@H](C)CCC[C@H](C)CCCC(C)C)O2 [Vitamin E],1.08,1.06,0.956,1.01,1.02,1.07,1.05,1.06,0.907,1.03
O=C(O)/C=C/c1ccc(Cn2ccnc2)cc1 [Ozagrel hydrochloride],0.95,0.992,1.01,1.02,1,0.921,1.07,1.12,1.02,1.03
O=C(O)CCc1ccc(O)cc1O [Hydroumbellic acid],1.11,1.05,0.973,1.06,0.989,1.16,1.1,1.13,1.1,1.04
Oc1ccc(OCc2ccccc2)cc1 [Monobenzone],0.997,1.15,0.955,1.11,1.03,1.17,1.27,1.27,0.909,1.06
C[C@H]1[C@H](C)CC[C@]2(C(=O)O)CC[C@]3(C)C(=CC[C@@H]4[C@@]5(C)C[C@@H](O)[C@H](O)[C@@](C)(CO)[C@@H]5CC[C@]43C)[C@H]12 [Asiatic acid],0.974,1.01,0.904,1.07,1.03,0.961,1.15,1.06,0.846,1.03
CC1=NN(c2ccccc2)C(=O)C1 [Edaravone],1.06,1.11,1.07,1.04,1.05,1.04,1.06,1.12,1.05,1.05
N=C(NCCCCCCNC(=N)NC(=N)Nc1ccc(Cl)cc1)NC(=N)Nc1ccc(Cl)cc1 [Chlorhexidine],0.988,1.04,1.05,1,0.96,0.994,1.05,1.05,0.83,1.07
CO[C@H]1/C=C/O[C@@]2(C)Oc3c(C)c(O)c4c(c3C2=O)C2=NC3(CCN(CC(C)C)CC3)NC2=C(NC(=O)/C(C)=C\C=C\[C@H](C)[C@H](O)[C@@H](C)[C@@H](O)[C@@H](C)[C@H](OC(C)=O)[C@@H]1C)C4=O [Rifabutin],1.04,1.01,1.03,0.969,0.997,1.01,1.34,1.04,0.991,1.07
CC1=C[C@]2(O)O[C@@]3(CC2=C(C)C)[C@@H](C)CC[C@@H]13 [Curcumenol],1,1.02,1.06,1.04,1.01,1.31,1.08,1.33,1.02,0.985
O=C(NC(Cc1cc(=O)[nH]c2ccccc12)C(=O)O)c1ccc(Cl)cc1 (stereo not given) [Rebamipide],1.07,1.14,0.99,1.03,1.08,1.04,1.1,1.13,1.19,1.03
CC(C)c1cc(-c2n[nH]c(=O)n2-c2ccc3c(ccn3C)c2)c(O)cc1O [Ganetespib],1.04,1.03,1,1.04,1.03,1.08,1.07,1.14,0.915,1
O=C1O[C@H]([C@@H](O)CO)C(O)=C1O [L(+)-Ascorbic acid],1.01,1,0.953,1,1.05,1.11,1.05,1.12,1.09,1.06
COc1nc(-c2ccc3c(c2)OCO3)n(-c2ccc(NC(=O)CSc3ccccc3)cc2)n1 [SecinH3],1.09,1.02,0.961,1.2,1.02,1.1,1.01,1.12,1,0.992
COC(=O)c1ccc([C@H]2c3[nH]c4ccccc4c3C[C@H](C(=O)OC)N2C(=O)CCl)cc1,1.05,1,0.974,1.02,0.997,1.09,1.01,1.39,1.09,1.03
CC(C)N(CCCCOCC(=O)NS(C)(=O)=O)c1cnc(-c2ccccc2)c(-c2ccccc2)n1 [Selexipag],1.04,1.01,1.07,1.07,1.05,1.12,1.14,1.11,1.1,1.09
COc1ccc(C2CC(=O)c3c(O)cc(OC4OC(COC5OC(C)C(O)C(O)C5O)C(O)C(O)C4O)cc3O2)cc1OC (stereo not given) [Methyl hesperidin],0.968,1.08,0.942,0.97,1.05,1.03,1.14,1.14,0.967,1.07
NNC(=O)c1ccncc1 [Isoniazid],1.01,1.06,0.967,1.07,0.976,1.01,1.01,1.07,0.921,1.09
CC(C)(O)[C@@H]1CC[C@](C)([C@H]2[C@@H](O)C[C@@]3(C)[C@@H]4C[C@H](O)[C@H]5C(C)(C)[C@@H](O[C@@H]6OC[C@@H](O)[C@H](O)[C@H]6O[C@@H]6O[C@H](CO)[C@@H](O)[C@H](O)[C@H]6O)CC[C@@]56C[C@@]46CC[C@]23C)O1 [Astragaloside III],1.09,1.07,1.01,1.02,1.06,1.07,1.04,1.19,0.952,1.11
